Values joined by “and” are separate entries in the source; they are usually repeats but may differ in a detail not shown here. Equal values may be shown once. Inconclusive results are not listed. Active and inactive are the calls of the source.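 How the source made its calls, unless noted: active means compounds killing one labelled cell type while sparing the other, by normalised counts and ratio limits, not self-fluorescent; inactive means the rest.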 Peptide text beside a SMILES is read from it.
What was measured:
[1] = differential killing of epithelial or mesenchymal cells, primary screen, imaging, PC-3E GFP, TEM4-18 mCherry, co-culture (AID 1345086); conditions: imaging cell counts, at 1 µM; for red/green cell ratio (normalised): actives lie on both sides, counts scaled to control wells, 1 = unselective;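 on all read-outs here: cells exposed to compound for 72 h before imaging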;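 on red/green cell ratio (normalised): normalised mesenchymal count divided by normalised epithelial count so high means epithelial killing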
[2] = growth inhibition of DIPG glioma cells, dose response, cell-based, SU-DIPG-XVII, MIPE5.0, CellTiter-Glo, qHTS (AID 1347060; cut-off not given, nearly all actives have AC50 up to about 26 µM;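 on AC50: cells exposed to compound for 48 hours before viability readout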); conditions: SU-DIPG-XVII viability, CellTiter-Glo ATP luminescence
[3] = growth inhibition of DIPG glioma cells, dose response, cell-based, SU-DIPG-XIII, MIPE4.0, CellTiter-Glo, qHTS (AID 1347061; cut-off not given, nearly all actives have AC50 up to about 37 µM;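 further: cells exposed to compound for 48 hours before readout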); conditions: SU-DIPG-XIII viability, CellTiter-Glo ATP luminescence
[4] = growth inhibition of DIPG glioma cells, dose response, cell-based, JHH-DIPG-1, MIPE4.0, CellTiter-Glo, qHTS (AID 1347062; cut-off not given, nearly all actives have AC50 up to about 27 µM;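 on AC50: cells exposed to compound for two days before readout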); conditions: JHH-DIPG-1 viability, CellTiter-Glo ATP luminescence
[5] = growth inhibition of DIPG glioma cells, dose response, cell-based, SU-DIPG-XIII, MIPE5.0, CellTiter-Glo, qHTS (AID 1347064; cut-off not given, nearly all actives have AC50 up to about 23 µM;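 on AC50: cells exposed to compound for 48 hours before the viability read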); conditions: SU-DIPG-XIII viability, CellTiter-Glo ATP luminescence
[6] = growth inhibition of DIPG glioma cells, dose response, cell-based, SU-DIPG-IV, MIPE4.0, CellTiter-Glo, qHTS (AID 1347063; cut-off not given, nearly all actives have AC50 up to about 30 µM;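 further: compound exposure lasted 48 hours before the viability readout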); conditions: SU-DIPG-IV viability, CellTiter-Glo ATP luminescence
[7] = measured here: epithelial PC-3E GFP cell survival
[8] = measured here: mesenchymal TEM4-18 mCherry cell survival

Structure (SMILES)	red/green cell ratio (normalised) [1]	normalised cell number [1, 7]	normalised cell number [1, 8]	outcome [2]	outcome [3]	outcome [4]	outcome [5]	outcome [6]	AC50 [2]	AC50 [3]	AC50 [4]	AC50 [6]	AC50 [5]
NC(=O)c1ncn([C@@H]2O[C@H](CO)[C@@H](O)[C@H]2O)n1	0.68 (inactive)	1.31	0.89	inactive	inactive	inactive	inactive	–	–	–	–	–	–
CCOC(=O)C(C)(C)Oc1ccc(Cl)cc1	0.94 (inactive)	1.28	1.2	inactive	inactive	inactive	inactive	–	–	–	–	–	–
CC1=C(C)C(=O)C(C(CCCCCC(=O)O)c2ccccc2)=C(C)C1=O (configuration not stated)	1.03 (inactive)	1.04	1.08	inactive	inactive	inactive	–	inactive	–	–	–	–	–
O=NN(CCCl)C(=O)NC1CCCCC1	1.11 (inactive)	1.04	1.15	inactive	inactive	inactive	inactive	–	–	–	–	–	–
C#CCN[C@@H]1CCc2ccccc21	0.97 (inactive)	0.98	0.94	inactive	inactive	inactive	inactive	inactive	–	–	–	–	–
COC(=O)[C@H](Cc1ccccc1)NC(=O)[C@@H](N)CC(=O)O (H-Asp-Phe-OMe)	1.23 (inactive)	1.01	1.24	inactive	inactive	inactive	–	inactive	–	–	–	–	–
COc1ncnc(NS(=O)(=O)c2ccc(N)cc2)c1OC	1.18 (inactive)	0.5	0.6	inactive	inactive	inactive	inactive	inactive	–	–	–	–	–
N[C@@H](Cc1ccc(O)c(O)c1)C(=O)O	0.88 (inactive)	1.01	0.89	inactive	inactive	inactive	–	inactive	–	–	–	–	–
Cc1nc(-c2ccc(OCC(C)C)c(C#N)c2)sc1C(=O)O	1 (inactive)	1.08	1.08	inactive	inactive	inactive	inactive	inactive	–	–	–	–	–
COc1cc([C@H]2Oc3cc([C@H]4Oc5cc(O)cc(O)c5C(=O)[C@@H]4O)ccc3O[C@@H]2CO)ccc1O	0.97 (inactive)	0.9	0.88	inactive	inactive	inactive	–	–	–	–	–	–	–
CN(C)c1ccc2nc3ccc(=[N+](C)C)cc-3sc2c1	0.68 (inactive)	0.15	0.1	–	–	–	–	–	5.9 µM (active)	4.69 µM (active)	2.96 µM (active)	5.9 µM (active)	2.63 µM (active)
CN(Cc1cc(Br)cc(Br)c1N)C1CCCCC1	1.35 (inactive)	0.99	1.33	–	inactive	inactive	–	–	26.3 µM (active)	–	–	–	20.9 µM (active)
CN(C)c1ccc(C(=C2C=CC(=[N+](C)C)C=C2)c2ccc(N(C)C)cc2)cc1	3.62 (active)	0.14	0.5	–	–	–	–	–	1.48 µM (active)	2.96 µM (active)	0.235 µM (active)	0.148 µM (active)	1.48 µM (active)
O=C(O)c1cn(-c2ccc(F)cc2)c2cc(N3CCNCC3)c(F)cc2c1=O	0.95 (inactive) and 0.88 (inactive)	1.1 and 0.99	1.04 and 0.87	inactive	inactive	inactive	inactive	inactive	–	–	–	–	–
COc1ccc(CCN(C)CCCC(C#N)(c2ccc(OC)c(OC)c2)C(C)C)cc1OC (configuration not stated)	1.29 (inactive)	1.17	1.52	inactive	inactive	inactive	inactive	inactive	–	–	–	–	–
CCCCCN(C)CCC(O)(P(=O)(O)O)P(=O)(O)O	1.14 (inactive)	0.86	0.98	inactive	inactive	inactive	inactive	inactive	–	–	–	–	–
CO[C@@H]1[C@@H](OC(N)=O)[C@@H](O)[C@H](Oc2ccc3c(O)c(NC(=O)c4ccc(O)c(CC=C(C)C)c4)c(=O)oc3c2C)OC1(C)C	1.14 (inactive)	1.07	1.21	inactive	inactive	inactive	inactive	inactive	–	–	–	–	–
CCC(C)n1ncn(-c2ccc(N3CCN(c4ccc(OC[C@H]5CO[C@](Cn6cncn6)(c6ccc(Cl)cc6Cl)O5)cc4)CC3)cc2)c1=O (some centres not stated)	0.8 (inactive)	1.27	1.01	inactive	inactive	inactive	–	–	–	–	–	–	–
O=c1oc2c(O)c(O)cc3c(=O)oc4c(O)c(O)cc1c4c23	0.99 (inactive)	0.85	0.84	inactive	inactive	inactive	inactive	–	–	–	–	–	–
Cc1cc(C2CCCCC2)n(O)c(=O)c1	1.34 (inactive)	0.78	1.04	–	–	–	–	–	2.35 µM (active)	16.6 µM (active)	–	3.32 µM (active)	4.17 µM (active)
NCC1CCC(C(=O)O)CC1 (configuration not stated)	1.26 (inactive)	1	1.27	inactive	inactive	inactive	–	inactive	–	–	–	–	–
Cc1ccc(S(=O)(=O)NC(=O)NN2CC3CCCC3C2)cc1 (configuration not stated)	0.84 (inactive)	1.15	0.96	inactive	inactive	–	inactive	–	–	–	20.9 µM (active)	–	–
O=NN(CCCl)C(=O)NCCCl	1.04 (inactive)	1.15	1.2	inactive	inactive	inactive	inactive	inactive	–	–	–	–	–
CNC[C@H](O)c1cccc(O)c1	1.3 (inactive)	0.85	1.11	inactive	inactive	inactive	inactive	inactive	–	–	–	–	–

— PubChem BioAssay
